Source: PubChem BioAssay (NCI)
The panel holds about 83,000 compounds, 20% with a hit somewhere; the sample as a whole holds those more often.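 Testing used 96-well plates and a 48-hour single-concentration exposure. Example: -40 means 40% of the starting cells died.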 Values without a mark were called inactive. The source made the active and inactive calls.

System: UACC-62 melanoma
Assay: NCI-60 one-dose screen, 48 h (100 = growth as untreated, 0 = no growth, -100 = all killed)
Settings: 10 µM unless noted
Experimental: Growth inhibition of the UACC-62 human tumor cell line is measured as a screen for anti-cancer activity. Cells are grown in 96 well plates and exposed to the test compound for 48 hours. Compounds are tested at a single concentration, which is 10^-5 M for most compounds. The reported endpoint is percent growth (GI% or GIPRCNT), where numbers from 0 - 100% represent growth inhibition, and numbers from -100% - 0 represent cell death. For example, a value of 40 represents 60% growth inhibition. A value of 0 means no net growth occurred over the course of the experiment. A value of -40 indicates 40% of cells at the beginning of the experiment died by the end of the experiment. A value of -100 means all cells are dead at the end of the experiment.
NCI-60 Human Tumor Cell Lines Screen was performed using the standard one-dose NCI protocol, which is described in more detail at https://dtp.cancer.gov/discovery_development/nci-60/default.htm.
Compounds with GIPRCNT values below 10 were considered active. Activity score was based on GIPRCNT using the following formula: […]
Score is 0 for GIPRCNT values of 100 or above, 50 for GIPRCNT values of 0, and 100 for GIPRCNT values of -100.

Compound | growth
COc1ccc(NNS(=O)(=O)O)cc1 | 96.7%
Nc1ccn(C2OC(CO)C(O)C2F)c(=O)n1 (stereo not given) | 77.7%
CCCCNc1ccc(-c2ccc(NCCCC)cc2)cc1 | 42.8%
COc1cc(OC)c(NC(=O)C(Sc2nc(C)cc(C)c2C#N)c2ccccc2)cc1Cl (stereo not given) | 94.6%
COc1c(CNC(=O)CCl)cc2[nH]c(C)cc2c1CNC(=O)CCl | 30.6%
CCCCCCCCCCCCCC/C=C\C(CC(=O)O)C(=O)O (stereo not given) | 100%
O=c1cc(Cl)nc2ccccn12 | 117%
CCN(CC)CCCC(C)NC(=S)N/N=C(\C)c1ccccn1 (stereo not given) | 22.3%
CCCc1cccc(CCC)c1NC(=O)Nc1cc(Cl)cc(Cl)c1 | 90%
c1ccc(Nc2ccccn2)nc1 | 94.1%
CCCCn1cnc2c(=O)[nH]cnc21 | 95.7%
COc1ccc(C)cc1NC(=O)SC(C)C | 87.5% [100 µM]
OCC1OC(n2ccc3c2ncn2ncnc32)C(O)C1O (stereo not given) | 61.2%
CCN(Cc1ccc(Cl)c(Cl)c1)c1ccc2nc(N)nc(N)c2c1C | -86.1% (active)
O=C1Nc2ccccc2/C1=C\c1ccccc1O | 80.5%
CCCCCCCCCCCCCCCCOc1ccccc1NC(=O)CC(C)=O | 78.7%
COc1cc(N)c2ncccc2c1Cl | 86.7%
O=C(NCc1ccco1)Nc1cccc2c(NC(=O)NCc3ccco3)cccc12 | 96.6% [100 µM]
Cc1ccc([N+](=O)[O-])c(C)n1 | 107%
C/C(O)=C(/C=N/C(=S)Nc1ccccc1)C(=O)Nc1ccccc1C | 79.4%

Compound | growth
Clc1ccc(C(SCc2ccccc2)SCc2ccccc2)cc1 | 82.1%
C=C1C(=O)C2CCC1C2 (stereo not given) | 108%
CCCC(=O)c1cccs1 | 95.1%
Nc1ncc([N+](=O)[O-])cn1 | 98.9%
C/C=C/C1OCC(CC)C(CCC)O1 (stereo not given) | 101%
O=C(OCC1CCCO1)c1ccc([N+](=O)[O-])cc1 (stereo not given) | 99.8%
CC(C)c1ccc(C(=O)OCCCl)cc1 | 110%
CC(=O)O[C@H]1CC[C@]2(C)C3=C(C(=O)C[C@H]2C1(C)C)[C@]1(C)CC[C@H]([C@H](C)CCC(=O)O)[C@@]1(C)CC3=O | 106%
NNc1ncnc2c1ncn2C1OC(CO)C(O)C1O (stereo not given) | 60.5%
C1=NCCc2ccccc21 | 114%
Nc1cc2ccccc2c(O)c1O | 90.9%
Nc1ccc(F)cc1F | 100%
CCOC(=O)c1ccc(NC(=O)Nc2nccs2)cc1 | 31.8%
Oc1ccc(CCC2CCNc3ccccc32)cc1 (stereo not given) | 72%
O=C(Nc1ccc([N+](=O)[O-])cc1)C(=O)Nc1ccc([N+](=O)[O-])cc1 | 97%
COC(c1ccc2c(c1)OCO2)C(C)Br (stereo not given) | 94.6%
CC1CC2C3CCC4=CC(=O)CCC4(C)C3CCC2(C)C1(O)C(=O)CO (stereo not given) | 108%
Cc1cc(C(=O)c2ccccc2)cc(C)c1O | 108%
C/C(=N\N=C(/C)c1cccc([N+](=O)[O-])c1)c1cccc([N+](=O)[O-])c1 | 93.2%
CCCCOC(=O)c1ccc(NC(=O)CCl)cc1 | 52.9%
